Experimental data published in PubChem BioAssay (Tox21).
“And” between values parts separate entries of the source, which are not always exact repeats. Equal values may be shown once. Values without a mark were called inactive. A call without a number means that no potency is given here. The source made the active and inactive calls. Calls follow the shape of the full dose curve.

The compounds below were run against Estrogen receptor (Homo sapiens) (UniProt P03372) (assay: qHTS assay to identify small molecule agonists of the estrogen receptor alpha (ER-alpha) signaling pathway in the presence of an antagonist (AID 1259383; also: nearly all actives have a fitted effect of over 15% in size; as to activation: top concentration of the series differs between compounds)). Details: VM7Luc4E2 cells, ERE-luciferase, +ICI-182,780, 22 h; series mostly up to 92.4 µM.
Chain of Estrogen receptor (Homo sapiens) (P03372 whole entry, looked up): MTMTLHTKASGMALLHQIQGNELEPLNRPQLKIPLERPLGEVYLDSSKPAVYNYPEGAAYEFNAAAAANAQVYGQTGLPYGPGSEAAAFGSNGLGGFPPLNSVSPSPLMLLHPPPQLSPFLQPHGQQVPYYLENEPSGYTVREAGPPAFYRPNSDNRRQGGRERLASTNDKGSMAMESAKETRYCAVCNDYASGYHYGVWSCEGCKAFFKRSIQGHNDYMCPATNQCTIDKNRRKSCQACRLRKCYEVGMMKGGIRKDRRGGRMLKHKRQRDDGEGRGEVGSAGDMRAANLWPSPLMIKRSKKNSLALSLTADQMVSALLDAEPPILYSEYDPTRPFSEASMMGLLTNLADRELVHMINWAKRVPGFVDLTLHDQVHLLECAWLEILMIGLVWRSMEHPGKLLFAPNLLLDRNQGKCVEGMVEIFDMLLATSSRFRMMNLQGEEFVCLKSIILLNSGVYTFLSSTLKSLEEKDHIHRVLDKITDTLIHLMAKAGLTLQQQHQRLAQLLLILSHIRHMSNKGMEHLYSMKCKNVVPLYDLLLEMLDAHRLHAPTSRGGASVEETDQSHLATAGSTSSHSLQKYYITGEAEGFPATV
Description: National Center for Advancing Translational Sciences [NCATS] NIH Chemical Genomics Center [NCGC] U.S. Environmental Protection Agency [EPA] National Institutes of Environmental Health Sciences [NIEHS] National Toxicology Program [NTP] Assay overview: Estrogen receptor (ER), a member of nuclear hormone receptor plays an important role in development, metabolic homeostasis and reproduction. Two subtypes of ER, ER-alpha and ER-beta, have similar expression patterns with some uniqueness in both types. Endocrine disrupting chemicals (EDCs) and their interactions with steroid hormone receptors like ER causes disruption of normal endocrine function. Therefore, it is important to understand the effect of environmental chemicals in ER signaling pathway. For identifying ER agonists, VM7Luc4E2 cell line has been used in the current assay. VM7Luc4E2 cell line (provided by Denison MS, University of California) endogenously expresses full-length ER-alpha and is stably transfected with a plasmid containing four estrogen responsive elements (ERE) upstream of a luciferase reporter gene. This current screening for measuring luciferase reporter gene activity using VM7Luc4E2 cells against Tox21 10K library collection is a confirmation study on agonist mode screening in presence of ER-antagonist (ICI-182,780) at 10.0nM final concentration.
Assay Protocol Summary: VM7Luc4E2 cells were cultured in phenol red free assay medium containing 10% charcoal stripped FBS for 5 days prior to the assay. The cells were dispensed at 4,000 cells in 4uL of assay medium per well into white wall/solid-bottom 1536-well plates (Corning Life Sciences, Corning, NY) using a Multidrop Combi (Thermo Fisher Scientific Inc., Waltham, MA) dispenser. After the assay plates were incubated at 37C and 5% CO2 for 24hr, 1uL of 10.0nM (final concentration) ICI-182,780 or assay buffer was added using two separate tips of Flying Reagent Dispenser (FRD, Aurora Discovery, San Diego, CA). Then 23nL of compounds dissolved in DMSO at 15 concentrations and positive controls or DMSO only was transferred to the assay plates by a Pintool station (Wako, San Diego, CA). The assay plates were incubated at 37C and 5% CO2 for 22hr. For luciferase read, 4uL/well ONE-Glo reagent (Promega Corporation, Madison, WI) was added to each well using FRD and after 30min incubation at room temperature, luminescence signal was measured on ViewLux plate reader (PerkinElmer, Shelton, CT).
Potency is read from the fitted curve at half-maximal effect.

| SMILES | Potency | activation |
| --- | --- | --- |
| C[C@H](CCC(=O)O)[C@H]1CC[C@H]2[C@@H]3CC[C@@H]4C[C@H](O)CC[C@]4(C)[C@H]3CC[C@]12C | inactive | – |
| CSc1ccc(C(=O)c2[nH]c(=O)[nH]c2C)cc1 | inactive | – |
| CSc1cnc(C)cn1 | inactive | – |
| CC(C)(C)NC(=O)[C@@H]1C[C@@H]2CCCC[C@@H]2CN1C[C@@H](O)[C@H](Cc1ccccc1)NC(=O)[C@H](CC(N)=O)NC(=O)c1ccc2ccccc2n1 | inactive | – |
| CS(=O)(=O)CCNCc1ccc(-c2ccc3ncnc(Nc4ccc(OCc5cccc(F)c5)c(Cl)c4)c3c2)o1 | inactive | – |
| C=CC(=O)OCC(CO)(COCC(COC(=O)C=C)(COC(=O)C=C)COC(=O)C=C)COC(=O)C=C | inactive | – |
| CN(C)CCCOC1(Cc2ccccc2)CCCCCC1 | inactive | – |
| CCCCCCCCCCCCCCCCCC[N+](C)(C)C | inactive | – |
| COC(=O)C1=C(C)NC(C)=C(C(=O)OCC(C)C)C1c1ccccc1[N+](=O)[O-] (stereo not given) | inactive | – |
| CCCN(CCC)C(=O)C(CCC(=O)OCCCN1CCN(CCOC(=O)Cc2c(C)n(C(=O)c3ccc(Cl)cc3)c3ccc(OC)cc23)CC1)NC(=O)c1ccccc1 (stereo not given) | 11.9 µM (active) | – |
| CC(=O)S[C@@H]1CC2=CC(=O)CC[C@]2(C)[C@H]2CC[C@@]3(C)[C@@H](CC[C@@]34CCC(=O)O4)[C@H]12 | inactive | – |
| CCOC(=O)c1nc(C(Cl)(Cl)Cl)n(-c2ccc(Cl)cc2Cl)n1 | inactive | – |
| C[C@@H](NCCCc1cccc(C(F)(F)F)c1)c1cccc2ccccc12 | inactive | – |
| Cc1cc(CCN2CCN(c3nsc4ccccc34)CC2)cc2c1NC(=O)CC2(C)C | inactive | – |
| Cc1cc(O)c(Cl)c(C)c1Cl | inactive | – |
| CC(C)n1nc(-c2cc3cc(O)ccc3[nH]2)c2c(N)ncnc21 | inactive | – |
| O=C(c1ccc(O)cc1O)c1ccc(O)cc1O | 9.7 µM (active) and 7.7 µM (active) | – |
| OCc1c[nH]c2ccccc12 | inactive | – |
| COc1cc(-c2nc(NC(=O)c3cc4cc(C)cc(C)c4n3CC(=O)O)sc2CCC2CCCCC2)c(OC)cc1Cl | inactive | – |
| C=C(C)C(=O)OCC(O)COc1ccc(C(C)(C)c2ccc(OCC(O)COC(=O)C(=C)C)cc2)cc1 (stereo not given) | inactive | – |

| SMILES | Potency | activation |
| --- | --- | --- |
| N=C1N=C(N)c2cc3ccccc3cc21 | inactive | – |
| C/C=C1/C(=O)C[C@H]2[C@@H]3CCC4=CC(=O)CC[C@]4(C)[C@H]3CC[C@]12C | inactive | – |
| O=c1[nH]sc2ccccc12 | inactive | – |
| COCCCC/C(=N\OCCN)c1ccc(C(F)(F)F)cc1 | inactive | – |
| Cc1onc(-c2ccccc2Cl)c1C(=O)N[C@@H]1C(=O)N2[C@@H]1SC(C)(C)[C@@H]2C(=O)O | inactive | – |
| Cc1cccc(N(C)C(=S)Oc2ccc3c(c2)C2CCC3C2)c1 (stereo not given) | inactive | – |
| CCCCC(CC)CN=C(N)NC(N)=NCCCCCCN=C(N)NC(N)=NCC(CC)CCCC (stereo not given) | inactive | – |
| [O-][n+]1ccccc1SSc1cccc[n+]1[O-] | – | 3.22% [at 19 µM] |
| O=c1cccccc1O | inactive | – |
| O=C(NOCC1CC1)c1ccc(F)c(F)c1Nc1ccc(I)cc1Cl | inactive | – |
| COc1ccc(-c2ccc3cc(C(=O)O)ccc3c2)cc1C12CC3CC(CC(C3)C1)C2 | inactive | – |
| Oc1ccc(N=Nc2ccccc2)cc1 | 24.7 µM (active) | – |
| CC1=C(C(=O)OC(C)C)C(c2cccc([N+](=O)[O-])c2)C(C(=O)OC2CN(C(c3ccccc3)c3ccccc3)C2)=C(N)N1 (stereo not given) | inactive | – |
| N/C(=N\N=C\c1ccc(Cl)cc1)N/N=C/c1ccc(Cl)cc1 | inactive | – |
| [Cl][Bi]([Cl])([c]1ccccc1)([c]1ccccc1)[c]1ccccc1 | inactive | – |
| CCCCCCCCCCCCCCCC(=O)OC[C@H](O)[C@H]1OC(=O)C(O)=C1O | inactive | – |
| CCC(C)Nc1ccc(NC(C)CC)cc1 (stereo not given) | inactive | – |
| N=C1N=C(N)c2ccccc21 | inactive | – |
| O=C(Oc1ccccc1)c1ccccc1C(=O)Oc1ccccc1 | inactive | – |
| C[C@]12CCC(=O)C=C1CC[C@@H]1[C@@H]2[C@@H](O)C[C@@]2(C)[C@H]1CC[C@]2(O)C(=O)COC(=O)CCC(=O)O | inactive | – |
